Consider 40 compounds from PubChem BioAssay (NCI).

Compounds without any hit were thinned out: in the full panel of roughly 83,000, 20% have a hit.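 In brief: 96-well plates, 48 h treatment, single concentration, percent growth endpoint.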 A number with no mark means an inactive call. Active and inactive are the calls of the source. The calls were made as follows: active = growth percent below 10; inactive = the rest.

The subject of this experiment is RPMI-8226 leukemia. As to the kind of experiment: NCI-60 one-dose screen, 48 h (100 = growth as untreated, 0 = no growth, -100 = all killed). The conditions noted are these: 10 µM.
On to `Nc1nc(-c2ccccc2)cc(-c2cc3ccccc3nc2Cl)n1`, for which the growth is 19.2%. For `O=C(Cn1cc(CSc2nnc3oc4ccccc4n23)nn1)Nc1ccc(Br)cc1` the value was 93.2%. As to `O=c1oc2ccc(-c3ccc(F)cc3F)cc2c(=O)n1-c1ccc(F)c(Cl)c1`, the growth was -31% (active). For `CN1CCN(c2ccc(Nc3nc(NCCCNC(=O)c4ccc(F)cc4)c4sccc4n3)cc2)CC1` the value was -22.5% (active); for `CO[C@@H]1CSS[C@H]1Cn1nc(-c2ccc(Oc3ccccc3)cc2)c2c(N)ncnc21`, 34.3%.

Turning to `CC(=O)Nc1ccc(-n2cnc3cc(-c4ccc(O)cc4)ccc32)cc1C`, the growth is 42.7%. For `COC(=O)CC1CC1C1Cc2c(nc(N(C)S(C)(=O)=O)nc2C(C)C)-c2ccc(F)cc21` (stereo not given) the value was 46%; for `CC(=O)Nc1nc(-c2ccc(N3CCN(C)CC3)c(NS(=O)(=O)c3ccc(C(F)(F)F)cc3)c2)cs1`, -29.4% (active). For `Cc1ccc(-c2ccc(SCC(=O)Nc3ccc(Cl)c(C(F)(F)F)c3)nn2)cc1` the value was 19.7%. As for `c1ccc(C(=C(c2ccc(OCCN3CCCCC3)cc2)c2ccc(OCCN3CCCCC3)cc2)C2CCCC2)cc1`, the figure is -51.4% (active); as for `O=C(O)CCCCCCCCCCN1C(=O)/C(=C/c2cnc(-c3ccccc3)s2)SC1=S`, 86.5%. Turning to `CCN(CC)CCOc1ccc(C(=C(C)c2ccccc2)c2ccc(OCCN(CC)CC)cc2)cc1`, the growth was -35.4% (active).

`Cc1ccc(C(=O)Nc2ccc(-n3c(C)nc4c(cnn4-c4ccccc4)c3=O)cc2)cc1`: the growth is 58.4%. On to `COc1ccc2[nH]c(O)c(N=NC(=O)COc3ccc(NC(=O)Nc4ccc(Cl)c(Cl)c4)cc3)c2c1`, for which the growth was 11.1%. As for `O=C1NC(=NC23CC4CC(CC(C4)C2)C3)N/C1=C\c1ccc2ncccc2n1`, the figure is -23.3% (active). For `COC(=O)C(Cc1ccc(O)c(O)c1)NC(=O)C(CSC/C=C(\C)CCCC(C)CCCC(C)CCCC(C)C)NC(C)=O` (stereo not given) the value was -5.06% (active); for `O=C(Nc1ccncc1)c1ccc(-n2c(=O)[nH]c3ccccc3c2=O)cc1`, 100%; for `CCCCCc1ccc(S(=O)(=O)N(C(C)=O)c2cc(-c3csc(N(C)C(C)=O)n3)ccc2N2CCN(C)CC2)cc1`, -24.8% (active).

As to `COc1ccc(-c2ccc(/C=N/NC(=O)c3[nH]c4ccc(Br)cc4c3-c3ccccc3)s2)cc1`, the growth is 57.7%. As for `CC(C)CCSc1nc(NC2CC2)c(C#N)c(-c2ccc(C(C)C)cc2)n1`, the figure is 101%. Regarding `O=C(Nc1nc2ccc([N+](=O)[O-])cc2s1)Nc1ccccc1I`, the growth is -27.9% (active). For `Cc1ccc(CSc2nc(Cl)c(C#N)c(-c3ccc(F)cc3)n2)cc1` the value was 58.5%; for `CCN1CCN(c2ccc(NC(=O)Nc3ccc(-c4cc(C(=O)NC)c5ncccc5n4)cc3)cc2C(F)(F)F)CC1`, -50.3% (active). For `COc1ccccc1NCc1ccc(CO)n1-c1ccc(C)cc1` the value was 85.8%; for `CCCCCCCCCCCCCCCCCCCC(=O)NCCc1c[nH]c2ccc(OC(=O)NOCCOCCOCCOCCOCCOCCOCCOCCOCCOCCOCCOCCOCCOCCOCCOCCOCCOCCOCCOCCOCCOCCOC)cc12`, -29.5% (active); for `CC(=O)NCC1=C(C)C=C2C(=O)[C@](C)(O)C3(CC3)C(C)=C21`, 82.7%. As for `Cc1cccc2cc(-c3cc(-c4ccccc4)nc(=S)[nH]3)c(Cl)nc12`, the figure is 81%. Consider `CO[C@H]1CSS[C@@H]1Cn1nc(-c2ccc(Oc3ccccc3)cc2)c2c(N)ncnc21`, for which the growth is 36.4%. As for `CNC(=O)c1cc(-c2ccc(NC(=O)Nc3ccc(C)cc3)cc2)nc2cccnc12`, the figure is 88.8%. As for `O=C(Cn1cc(CSc2nnc3oc4ccccc4n23)nn1)Nc1cccc(Cl)c1`, the figure is 48.5%.

For `O=C(Nc1cc(Cl)cc(Cl)c1)Nc1cc(Cl)cc(Cl)c1`, the growth is -42.4% (active). For `C=CC(=O)Nc1ccc(C(=O)/C=C/c2ccc(N(C)CCF)cc2)c(O)c1` the value was 3.47% (active); for `CC(=C(c1ccc(OCCN2CCCCCC2)cc1)c1ccc(OCCN2CCCCCC2)cc1)c1ccc(Cl)cc1`, -63.6% (active). As for `Cc1ccc(C(C)C)cc1NC(=O)c1ccccc1O`, the figure is 3.01% (active). For the compound `C=CC(=O)Nc1nc(-c2cccc(NS(=O)(=O)c3cccc4c(N(C)C)cccc34)c2)cs1`, the growth was -36.2% (active). As for `CC(C)NC(=O)c1cc(-c2ccc(NC(=O)Nc3ccc(N4CCN(C)CC4)c(C(F)(F)F)c3)cc2)nc2cccnc12`, the growth was -37.5% (active). As for `COc1ccc2[nH]c(=O)c(CSc3nccc(-c4ccc(Cl)cc4)n3)cc2c1`, the figure is 17.6%; as for `O=C1Nc2cc(Cl)ccc2/C1=C/c1ccc(OCc2ccc(Br)cc2F)cc1`, 0.87% (active). In the case of `O=C(N/N=C/c1ccc(B(O)O)o1)c1[nH]c2ccc(Br)cc2c1-c1ccccc1`, the growth is 28.2%. On to `CCCS(=O)(=O)c1oc(-c2ccc(F)cc2)nc1S(=O)(=O)c1ccc(F)cc1`, for which the growth is -46.6% (active).
